The term viability denotes a read-out of living cells in per cent, often relative to untreated cells. The term inhibition denotes the relative decrease from the control value, in per cent.

From PubChem BioAssay come the findings set out here.

A short description of test [1]: reducers of endogenous Her2 protein level, primary screen, SKBR3 breast tumor cells, AlphaScreen, ATP viability (AID 461;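 active = Her2 level under about 52% in both replicate screens, with viability over 70% of control, limit read from the data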;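 for Her2 level: lower value means less Her2 protein in the cells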;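 for viability: percent of carrier control wells set as 100% viability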). The conditions noted are these: 18-24 h, measured here: SKBR3 viability, ATP luminescence, at 10 µM.
In test [2] the target is Receptor tyrosine-protein kinase erbB-2 (Homo sapiens) (UniProt P04626). Described as above. The conditions noted are these: 18-24 h, at 10 µM, stronger effect = lower value.
Test [3] can be described thus: SK-BR-3 cell growth inhibitors, pilot screen, 24 h, human (AID 572;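 active = viability at or below 10% of carrier control in both of two separate runs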;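 note: compound exposure lasted between 18 and 24 h rather than exactly 24 h; 100% = carrier-treated control wells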). To be noted: SK-BR-3 viability, CellTiter-Glo luminescence, at 10 µM, stronger effect = lower value. For orientation: ATP-based viability assays read luminescence as a measure of living cells.
The nature of test [4]: HUVEC growth inhibition – cell-based, human, primary screen (AID 575;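 active = viability at or below 30% in both replicate assays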;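 note: 100% = median of untreated cell wells with 0.1% DMSO on each plate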). To be noted: HUVEC proliferation, CellTiter-Glo luminescence, 72 h; at 10 µM; stronger effect = lower value.
Test [5] in a line: growth inhibitors of H69AR lung tumor, primary screen, human, duplicate replicates (AID 580;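 active = viability at or under a set limit in both replicates, limit being median viability minus 3 SD, cut at about 48% in these data, passing the limit was not always enough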;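 note: 100% = mean luminescence of untreated wells and 0% = no signal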). To be noted: H69AR lung tumor cells viability, ATP luminescence, 72 h; at 10 µM; stronger effect = lower value.
Test [6] is described as follows: reversal of MRP1-mediated doxorubicin resistance, pilot screen, H69AR cells, doxorubicin co-treatment (AID 601;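 active = viability loss from added drug above about 55%, and viability with drug at most 40%, in both replicates, limit read from the data, passing the limit was not always enough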). The conditions noted are these: CellTiter-Glo, 72 h, at 10 µM; for differential viability (reversal): stronger effect = higher value.
A short description of test [7]: 384-well plate pilot, post-Golgi transport modulator project, inhibition of yeast transport mutant growth (AID 636; in the data active = inhibition above about 31%). The conditions noted are these: absorbance 615 nm, about 18 h, stronger effect = higher value.
Test [8] can be described thus: growth suppression of yeast trafficking mutant, preliminary HTS, modulators of trafficking downstream of Golgi apparatus project, 1536-format plate, OD 615 nm (AID 637; in the data active = inhibition above about 30%). To be noted: yeast transport mutant growth, absorbance 615 nm, 18 h; stronger effect = higher value.
The nature of test [9]: OD615 S. cerevisiae growth inhibition, permissive medium, pilot counter-assay, permissive growth control for S. cerevisiae lifespan shortening project (AID 705;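 active = growth inhibition above 25% in both replicates, a cutoff set 3 SD above the mean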). To be noted: OD615, 24 h, at 10 µM, stronger effect = higher value.
Test [10] is described as follows: Restrictive medium S. cerevisiae growth inhibition, OD615, pilot screen of yeast lifespan reduction project, restrictive growth control (AID 706;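 active = growth inhibition above a set limit, 3 SD over mean compound inhibition, in both replicates, cut at about 43% in these data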;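 note: modified DeaD lifespan yeast strain shifted to restrictive glucose medium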). The conditions noted are these: OD615, 48 h, at 10 µM, stronger effect = higher value.
Test [11] is described as follows: viability gain of MRP-1-high H69AR cells under doxorubicin, pilot screen, MRP-1 activator project, CellTiter-Glo, duplicate (AID 807;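 active = viability increase at or above a cutoff of the median across tested compounds plus 3 SD, cut at about 8.5% in these data, passing the limit was not always enough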;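 note: compound pretreatment 18-22 h then 72 h combined with doxorubicin; 0% = doxorubicin alone and 100% = vehicle without doxorubicin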). To be noted: H69AR viability with doxorubicin, CellTiter-Glo luminescence; at 10 µM; stronger effect = higher value.
The nature of test [12]: growth suppression of beta-catenin knockout HCT116, pilot screen, human colon tumor cells (AID 823).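 Note: 0% = wells killed by 20 µM Hyamine and 100% = untreated DMSO cell wells.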 To be noted: CellTiter-Glo, 60 h, at 10 µM, stronger effect = lower value.
Test [13] in a line: growth suppression of PTEN-deleted HCT116, pilot screen, cell-based, HCT116 clonal line, CellTiter-Glo (AID 824;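 active = viability at or below 27.92% in each of two runs, the all-compound median minus 4 SD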;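 note: 0% = 20 µM Hyamine control and 100% = vehicle cell control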). The conditions noted are these: 60 h, at 10 µM, stronger effect = lower value.
Test [14] can be described thus: inhibitors of the yeast RAM network, pilot screen, dse1pr::URA3 reporter, 5-FOA selection (AID 869;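 active = inhibition over a set limit, the all-compound mean plus 3 SD, in both replicate runs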;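 note: 0% = DMSO wells with no growth and 100% = 10 µM 1-NA-PP1 with full growth; RAM network block rescues cells from 5-FOA so hits raise OD615 growth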). To be noted: S. cerevisiae dse1pr::URA3 5-FOA growth, OD615, 2 d; at 10 µM; stronger effect = higher value; strain carries analog-sensitive mutant Cbk1 kinase.
A short description of test [15]: RAM signaling pathway blockade in yeast – S. cerevisiae, Pdr1DBD-CYC8 efflux-inhibited sensitized strain, primary screen (AID 1298;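 active = RAM network inhibition above 8.4% in each of two replicates, 3 SD over the compound average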;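 note: 0% = DMSO untreated cells without growth and 100% = 10 µM 1-NA-PP1 full growth; higher means more yeast growth rescued from 5-FOA killing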). The conditions noted are these: S. cerevisiae cbk1-as DSE1-URA3 strain, 5-FOA growth OD615, 2 d; at 50 µM; stronger effect = higher value.
[16] abbreviates: H69AR cells + 2 uM doxorubicin, measured here: viability with 2 uM doxorubicin, stronger effect = lower value.
[17] abbreviates: H69AR cells, compound alone cytotoxicity.

Results filed as inconclusive are left out. The source made the active and inactive calls.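 Rule for the calls, unless noted: active = cell viability at or below a set limit in both duplicate runs, the limit being the all-compound median minus 4 SD (cut at about 23% in these data, passing the limit was not always enough); inconclusive = no clear call, values can overlap the other calls; inactive = the rest.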

Sequence of Receptor tyrosine-protein kinase erbB-2 (Homo sapiens) (P04626 whole entry, looked up): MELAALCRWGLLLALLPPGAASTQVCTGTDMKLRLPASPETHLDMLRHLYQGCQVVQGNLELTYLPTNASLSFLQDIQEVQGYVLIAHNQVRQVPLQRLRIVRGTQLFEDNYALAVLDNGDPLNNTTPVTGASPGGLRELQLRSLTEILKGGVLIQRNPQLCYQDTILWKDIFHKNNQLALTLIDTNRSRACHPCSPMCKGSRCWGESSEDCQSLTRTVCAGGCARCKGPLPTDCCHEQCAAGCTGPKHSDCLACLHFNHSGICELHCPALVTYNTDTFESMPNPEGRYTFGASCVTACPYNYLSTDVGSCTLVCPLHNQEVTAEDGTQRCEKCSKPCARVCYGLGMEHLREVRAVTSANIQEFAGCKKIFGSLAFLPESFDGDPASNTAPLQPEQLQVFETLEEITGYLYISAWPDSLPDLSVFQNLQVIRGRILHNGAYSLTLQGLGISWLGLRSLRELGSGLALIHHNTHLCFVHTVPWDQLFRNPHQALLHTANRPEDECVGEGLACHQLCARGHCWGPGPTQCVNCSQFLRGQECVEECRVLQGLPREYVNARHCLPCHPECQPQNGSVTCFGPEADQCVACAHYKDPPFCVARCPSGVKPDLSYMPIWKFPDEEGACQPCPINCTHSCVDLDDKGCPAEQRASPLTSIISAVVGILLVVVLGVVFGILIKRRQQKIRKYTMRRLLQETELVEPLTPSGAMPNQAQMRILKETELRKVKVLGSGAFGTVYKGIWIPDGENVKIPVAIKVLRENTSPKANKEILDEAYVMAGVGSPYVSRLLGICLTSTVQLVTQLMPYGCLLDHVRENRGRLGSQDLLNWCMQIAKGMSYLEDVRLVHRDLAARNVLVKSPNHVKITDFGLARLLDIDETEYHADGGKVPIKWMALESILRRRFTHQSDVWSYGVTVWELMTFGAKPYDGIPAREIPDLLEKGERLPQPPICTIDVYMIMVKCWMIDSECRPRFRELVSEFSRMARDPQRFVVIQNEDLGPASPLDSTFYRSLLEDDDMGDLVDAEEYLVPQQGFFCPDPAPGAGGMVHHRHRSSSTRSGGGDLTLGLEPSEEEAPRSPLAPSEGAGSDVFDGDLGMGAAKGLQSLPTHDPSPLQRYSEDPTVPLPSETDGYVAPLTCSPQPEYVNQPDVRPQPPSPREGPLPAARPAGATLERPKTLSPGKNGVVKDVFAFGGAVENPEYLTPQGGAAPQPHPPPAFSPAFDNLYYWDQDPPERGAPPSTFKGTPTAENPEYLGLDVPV

As for `COc1ccc(NC(=O)c2cc(C3CC3)on2)c(OC)c1`, the viability was 96.5% in [1]; 96.5% (inactive) in test [3]; 86.7% (inactive) in test [4]; 91.2% (inactive) in test [5]; 99.1% in test [6] (setting [16]); 91.2% in [6] (setting [17]). Also, the viability in test [12] is 101% (inactive); in test [13], 92.2% (inactive). In addition, the Her2 level in [2] was 91.5% (inactive). Also, in test [6] (H69AR cells + 2 uM doxorubicin), the differential viability (reversal) was -7.87% (inactive). Further, the figures for the inhibition in [7], in test [8] and in [14] were 0% (inactive), 1.17% (inactive) and -0.14% (inactive), respectively. In addition, the figures for the growth inhibition in test [9] and in [10] were 4.41% (inactive) and 9.96% (inactive), respectively. Moreover, the viability increase in [11] was -1.92% (inactive). In [15], the RAM network inhibition was 4.64% (inactive).
Turning to `CCN1CCN(c2nc(C)nc3c2sc(=S)n3C)CC1`, the viability in test [1] is 100%; in [3] it was 100% (inactive); in test [4] it was 69.6% (inactive); in test [5], 90% (inactive); in test [6] (setting [16]) it was 91.3%; in [6] (setting [17]), 90%. The viability in test [12] was 102% (inactive); in [13], 92.6% (inactive). The Her2 level in [2] is 104% (inactive). Further, the differential viability (reversal) in [6] (H69AR cells + 2 uM doxorubicin) is -1.33% (inactive). For the same compound, the results for the inhibition in [7], in test [8] and in [14] were -3.73% (inactive), 0.5% (inactive) and 1.04% (inactive), respectively. Besides, the values for the growth inhibition in test [9] and in test [10] were -11.2% (inactive) and -5.22% (inactive), respectively. Besides, in [11], the viability increase is -2.66% (inactive). Also, the RAM network inhibition in [15] is 1% (inactive).
For `CC(=O)NC(CCS(C)(=O)=O)C(=O)Nc1cc(C)on1` (stereo not given), the viability in test [1] was 119%; in test [3], 119% (inactive); in test [4], 105% (inactive); in test [5] it was 99.1% (inactive); in test [6] (setting [16]), 92.1%; in [6] (setting [17]), 99.1%. Also, the viability in test [12] is 104% (inactive); in test [13], 95.7% (inactive). In [2], the Her2 level was 106% (inactive). In addition, in test [6] (H69AR cells + 2 uM doxorubicin), the differential viability (reversal) was 7% (inactive). In addition, the inhibition in test [7] was -4.67% (inactive); in test [8] it was 0% (inactive); in test [14], 1.99% (inactive). Further, the growth inhibition was -14.1% (inactive) in [9] and -22.3% (inactive) in [10]. In [11], the viability increase was 1% (inactive). The RAM network inhibition in [15] is 0.32% (inactive).
Regarding `Cc1onc(-c2ccccc2Cl)c1C(=O)N1CCc2ccccc21`, the viability in [1] is 87.5%; in test [3], 87.5% (inactive); in test [4] it was 80.9% (inactive); in test [5], 79% (inactive); in test [6] (setting [16]), 88.1%; in test [6] (setting [17]), 79%. In addition, the viability was 82.8% (inactive) in test [12] and 87.1% (inactive) in test [13]. For the same compound, in [2], the Her2 level was 78.5% (inactive). Also, in test [6] (H69AR cells + 2 uM doxorubicin), the differential viability (reversal) was -9.1% (inactive). The inhibition in test [7] is -1.82% (inactive); in test [8], -5.5% (inactive); in test [14] it was 2.23% (inactive). The growth inhibition in test [9] is -1.1% (inactive); in test [10], -8.1% (inactive). Besides, the viability increase in test [11] was -3.41% (inactive). Moreover, in [15], the RAM network inhibition was 7.99% (inactive).
For `Nc1nc2n(n1)C(c1cccc(Br)c1)CC(c1ccc(F)cc1)N2` (stereo not given), the viability in test [1] is 85%; in test [3] it was 85% (inactive); in [4], 98.8% (inactive); in test [5], 111% (inactive); in test [6] (setting [16]), 117%; in [6] (setting [17]), 111%. For the same compound, the viability in [12] and in test [13] was 89.3% (inactive) each time. For the same compound, the Her2 level in test [2] was 109% (inactive). Besides, in [6] (H69AR cells + 2 uM doxorubicin), the differential viability (reversal) was -6.81% (inactive). Further, the inhibition in test [7] is -1.03% (inactive); in [8] it was -6.5% (inactive); in test [14], 0.875% (inactive). For the same compound, the growth inhibition in [9] is 2.49% (inactive); in [10], 11.9% (inactive). Besides, in test [11], the viability increase was 0.72% (inactive). Besides, the RAM network inhibition in test [15] was 2.61% (inactive).
